WT yeast gro inh: growth inhibition of WT strain, primary screen, mitochondrial fusion inhibitor project, WT and mutant strains, chemical genetic | hit rate 2.1% among 190,000 | mitochondrial fusion phenotypic screen | inhibition, % at 10 µM; in the data active = inhibition above about 58%; tested in S. cerevisiae
CHOP inh: inhibitors of CHOP promoter induction, primary screen, cell-based, unfolded protein response, luciferase reporter; CHO-K1 CHOP-promoter luciferase, tunicamycin-induced, 15-18 h; inhibition, % at 10 µM; hit rate 3.8% among 220,000; AID 2732, 2010;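 active = compounds that reduced the stress-induced luciferase reporter signal by more than about 70% of percent inhibition, limit read from the data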
RAM inhibit: inhibitors of the yeast RAM network, primary screen, dse1pr::URA3 reporter, 5-FOA selection | S. cerevisiae dse1pr::URA3 reporter, 5-FOA growth OD615, 2 d; analog-sensitive cbk1-as2 kinase mutant strain | inhibition, % at 50 µM | hit rate 1.8% among 190,000;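 active = inhibition above a set limit, 3 SD over mean compound inhibition, cut at about 8.4% in these data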;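 also: inhibition rescues growth on 5-FOA so higher OD means more RAM inhibition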
L major viab: Leishmania major promastigote growth inhibition, primary screen | inhibition, % at 10 µM | Leishmania major promastigotes, resazurin fluorescence viability | hit rate 9% among 200,000; in the data active = inhibition above about 50%;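 also: promastigotes grown with compound for 44 hours at 28 °C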
Of the large screens only hits and unclear results are named; the others gave an inactive call; ! = not confirmed by another sample. Compounds with a hit are over-represented: about 13% of the library has one in this group of screens.

CCc1nnc2n1N=C(c1ccc(-c3cc(Cl)ccc3Cl)o1)CS2	none
CNc1ccc2nnc(C(F)(F)C(F)(F)C(F)(F)F)n2n1	none
CCN(CC)CCNc1ncnc2c1sc1nc(N3CCCC3)c3c(c12)CC(C)(C)OC3	L major viab 100
O=C1c2cccc3cccc(c23)C(=O)N1CCCN1CCN(c2ccc(F)cc2)CC1	WT yeast gro inh 60
CC(=O)Nc1ccc(C(O)(C(F)(F)F)C(F)(F)F)cc1	none
C=CCc1ccc(OCCOCCNCCOC)c(OC)c1	L major viab 98.8
O=C(CCCl)N(Cc1nc2ccccc2c(=O)[nH]1)Cc1cccs1	none
CN(C)c1nc(SCc2ccccc2Cl)nc2c1CCCC2	none
Cc1nc(NC(=O)CC(C)C)sc1-c1csc(Nc2ccc(Cl)cc2)n1	WT yeast gro inh 80.7, CHOP inh 70.9
CC(C)N1CCC(N2CCN(Cc3ccc(-c4ccccc4Cl)o3)CC2CCO)CC1 (configuration not stated)	L major viab 89
Cc1nc(NC(=O)/C=C/c2ccccc2)sc1C(=O)Nc1ccccc1	CHOP inh 92
CC(/C=C1\N=C(SCc2ccccc2Cl)SC1=O)=C\c1ccccc1	CHOP inh 76, RAM inhibit 10 (no result: WT yeast gro inh)
CC(C)NC(=O)/C(C#N)=C/c1cccc(NC(=O)c2ccccc2Cl)c1	L major viab 100
NC(=O)c1ccc(NC(=O)COC(=O)CC(NC(=O)c2ccccc2Cl)c2ccccc2)cc1 (configuration not stated)	none
CCN(CC)CCn1c(SCC(=O)NCCC2=CCCCC2)nc2c(sc3ccccc32)c1=O	L major viab 68
Cc1ccc(CC(=O)O/N=C(\N)Cc2ccc([N+](=O)[O-])cc2)cc1	none
COc1ccc(C2CC(=O)c3cnn(-c4nc(C)cc(C)n4)c3C2)cc1 (configuration not stated)	L major viab 78
O=C(N/N=C/c1c(F)c(F)c(F)c(F)c1F)c1cccc(S(=O)(=O)N2CCOCC2)c1	none
CCn1c(Cc2ccccc2)nnc1SCc1cccc(C(=O)O)c1	L major viab 61
O=C(CN(C(=O)CCC(=O)Nc1nccs1)C1CCCC1)NCc1ccc2c(c1)OCO2	none
CCOC(=O)C1(CCC(C)C)CC(CSc2nc3ccccc3[nH]2)OC1=O (configuration not stated)	CHOP inh 89
Clc1ccc2c(Cl)c(-c3nnc(-c4ccccc4)o3)sc2c1	none (no result: WT yeast gro inh, CHOP inh, RAM inhibit)
COc1cc(/C=N/NC(=O)c2cccc(S(=O)(=O)N3CCOCC3)c2)cc(OC)c1O	none
CCN1CCN(C(=O)CCCCCn2c(=O)[nH]c3cc(C(=O)OC)ccc3c2=O)CC1	none
CCC(C)NC(=O)CSc1ccc(Cl)cc1 (configuration not stated)	none
CC(=O)NCCCC(=O)NNC1CC(=O)N(c2cccc(Cl)c2)C1=O (configuration not stated)	none (no result: WT yeast gro inh, RAM inhibit, L major viab)
COc1ccc(CNCCC(c2ccc(F)cc2)c2ccc(OC)cc2)cc1 (configuration not stated)	L major viab 100
O=C(O)CCn1c(-c2ccccc2)cc2ccccc21	none
O=C(CCCN1C(=O)c2cccc3cccc(c23)C1=O)N1CCN(c2ccccc2)CC1	none
CCN1CCCC1CNCc1cccc(OC)c1OCc1ccc(F)cc1 (configuration not stated)	L major viab 63
Cc1sc2nc(CN3CCOCC3)nc(NS(=O)(=O)c3ccc4c(c3)OCCO4)c2c1C	none
O=C(C1CCCCC1)N1CCN(c2ccnc3cc(Cl)ccc23)CC1	none (no result: WT yeast gro inh, RAM inhibit, L major viab)
COC(=O)CSc1nc(SCc2ccc(C)cc2)nc2c1CCCC2	WT yeast gro inh 70
Cc1ccc(C(=O)N/N=C\c2cc3c(cc2Br)OCO3)s1	CHOP inh 93
N/C(Cc1ccc([N+](=O)[O-])cc1)=N\OC(=O)c1ccccc1Br	L major viab 94
CC(=O)Nc1cccc(C(=O)N/N=C/c2ccc(F)cc2)c1	none
CC1CN(S(=O)(=O)c2cccc(C(=O)Nc3ccc4c(c3)CCC4)c2)CC(C)O1 (configuration not stated)	L major viab 85
Fc1ccc(-c2csc3ncnc(N4CCc5ccccc5C4)c23)cc1	WT yeast gro inh 66, RAM inhibit 9.1, L major viab 67
S=C(NNc1ccc2ccccc2c1)NC1CCCCC1	WT yeast gro inh 78, CHOP inh 81
Clc1ccccc1Sc1ccc(-c2ccccn2)s1	none (no result: WT yeast gro inh, RAM inhibit, L major viab)
COc1ccc(NS(=O)(=O)c2cccc(N/C(=N\S(=O)(=O)c3ccccc3)c3ccc(F)cc3)c2)cc1	L major viab 76
NS(=O)(=O)c1ccc(NC(=O)C(Sc2ccccc2)c2ccccc2)cc1 (configuration not stated)	none
CCOC(=O)C1(CCCc2ccccc2)CCN(CCCn2cccn2)CC1	L major viab 76
CCOC(=O)C1(Cc2ccc(Cl)cc2)CCN(Cc2ccon2)CC1	L major viab 95.0
COc1cccc2c(=O)c(SC(F)(F)C(F)C(F)(F)F)c(C)[nH]c12 (configuration not stated)	none
O=C(COc1ccccc1O)NNc1ccccc1	L major viab 74
O=[N+]([O-])c1ccc(Oc2cccc(Br)c2)c2ccncc12	none
COc1ccc(NC(=O)Cn2c(=O)n(-c3ccccc3)c(=O)c3oc4ccccc4c32)c(OC)c1	L major viab 61
COc1cc(SSc2cc(OC)cc([N+](=O)[O-])c2N)c(N)c([N+](=O)[O-])c1	none (no result: WT yeast gro inh, RAM inhibit, L major viab)
CSc1ccc(S(=O)(=O)N(CC(=O)NN=C2CCN(C)CC2)c2ccc(C)cc2)cc1	none
COc1ccc(N2CCN(C(CNC(=O)C(=O)NCCc3c[nH]c4ccccc34)c3ccco3)CC2)cc1 (configuration not stated)	L major viab 65
CN1CCN(c2ccc([N+](=O)[O-])cc2C(=O)c2ccccc2)CC1	L major viab 56.2
Cn1c(=O)c2c(nc(Sc3ncnn3CC(=O)NC3CCCCC3)n2C)n(C)c1=O	none (no result: WT yeast gro inh, RAM inhibit, L major viab)
Cc1ccc(NC(=S)N2CCN(CCN3C(=O)c4cccc5cccc(c45)C3=O)CC2)cc1	L major viab 100
O=C(Nc1ccc(N2CCCC2)cc1)c1ccccc1F	L major viab 100
O=C(c1ccccc1F)N1CCN(CC2CC3C=CC2C3)CC1 (configuration not stated)	L major viab 59
O=C(NC1=NCCS1)c1cc(-c2cccc(Br)c2)nc2ccccc12	WT yeast gro inh 80
COc1ccc(NS(=O)(=O)c2cc(NC(=O)CNC(=O)c3ccc(C)s3)ccc2Cl)cc1	RAM inhibit 10.1, L major viab 84.1
NNC(=O)c1ccc(Cn2cc(Cl)cn2)cc1	none
COc1ccc(C2CC(=O)C3=C(C2)Nc2ncnn2C3c2ccccc2C)cc1 (configuration not stated)	L major viab 100.0
S=C1NC(C23CC4CC(CC(C4)C2)C3)=CC(c2ccc3c(c2)OCO3)N1 (configuration not stated)	WT yeast gro inh 77
O=C1C=C(c2ccc(Cl)cc2)OC2(CCCC2)O1	none
CCC(C)NC(=O)Nc1ccc(F)c(Cl)c1 (configuration not stated)	L major viab 96
CNC(=S)N1CCC(NC(=O)C(Cc2ccccc2)NC(C)=O)CC1 (configuration not stated)	none
COCCn1c(-c2ccccc2Cl)nc2c(c(=O)c3ccccc3n2C)c1=O	none
CN(C)CCOc1ccc(C(C)(C)c2ccccc2)cc1	L major viab 72
O=C(Nc1ccc2oc(-c3ccccc3F)nc2c1)c1ncn[nH]1	L major viab 100
